Rows were chosen to be rich in hits. Some 11% of all compounds tested hit in one or more screens of this group.
Tau FP inhib: inhibitors of human tau fibril formation | Potency, µM (titrated, usually from 57.7 µM), without a hit: at the top dose activity, negative = inhibition, actives largely listed as inhibitors | P10636 | actives 0.39% (n = 280,000) | K18 P301L tau heparin fibrillization, Alexa594 FP, 6 h; also: potency is read from the fitted curve at half-maximal effect; nearly all actives have a fitted effect of over 55% in size
Target sequence (P10636 561-689 P618L limits assumed): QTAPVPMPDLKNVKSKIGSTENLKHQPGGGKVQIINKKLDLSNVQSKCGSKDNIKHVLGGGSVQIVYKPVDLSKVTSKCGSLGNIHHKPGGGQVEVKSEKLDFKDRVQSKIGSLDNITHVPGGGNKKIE
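Human tau K18 […] P301L fragment, 15 uM unlabeled plus 0.24 uM Alexa 594-labeled tau (final), with compound and 20 uM heparin in 100 mM sodium acetate pH 7; 6 hr at 37 C, then Alexa 594 FP read.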
Sfp PPTase inh: Sfp phosphopantetheinyl transferase inhibition; Potency, µM, inactives show largest response in the series, negative = inhibition, most hits filed as inhibitors; AID 1490; Biochemical Sfp PPTase activity, qHTS; actives 3.5% (n = 310,000); Q9F4F7;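 also: the enzyme is Sfp with the accession as filed and its product quenches rhodamine fluorescence; potency is read from the fitted curve at half-maximal effect; 0% = enzyme reaction without inhibitor and -100% = no enzyme wells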
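With Hepes-Na pH 7.6 buffer containing 10 mM MgCl2, Sfp (15 nM) modified BHQ-2-YbbR (12.5 uM) using rhodamine-CoA (5 uM). Two reads 30 minutes apart at 525/598 nm yielded each well's rate.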
Tau fluor cs: counter-screen for tau fibril formation inhibitors; tau K18 P301L Alexa594 fluorescence, heparin fibrillization; Potency, µM (doses to about 57.7 µM), inactives show top-dose activity change, negative = decrease; actives 0.93% (n = 280,000); also: potency is read from the fitted curve at half-maximal effect; nearly all actives have a fitted effect of over 55% in size
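Human tau K18 P301L (15 uM unlabeled, 0.24 uM Alexa 594-labeled) in 100 mM sodium acetate pH 7 with 20 uM heparin, 6 hr at 37 C. ThT 30 uM added, 1 hr ambient; Alexa 594 FP and total fluorescence read at 555/632 nm.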
Coupling enz: coupling enzyme interference in Giardia aldolase counter-screen; activity change, negative = inhibition, % at 58.2 µM, hits read low; coupling enzyme system counterscreen, AmpLite Red fluorescence; actives 0.67% (n = 290,000); in the data active = activity change below about -30%
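Coupling enzymes only (glyceraldehyde-3-phosphate) + compound, at 57.5 uM final, 10 min RT; add substrate/coupling/AmpLite Red mix, 20 min RT; fluorescence ex 525/em 598 nm. Actives flag coupling-system interference.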
G9a inh: G9a (human) methyltransferase inhibition; G9a H3K9 monomethylation, AlphaScreen, 2 h; Potency, µM (highest dose often 102 µM), for inactives: at the highest dose activity, negative = inhibition, most hits filed as inhibitors; actives 8.8% (n = 350,000); AID 504332; also: potency is read from the fitted curve at half-maximal effect; nearly all actives have a fitted effect of over 75% in size
Target sequence (Q96KQ7 913-1193 limits assumed): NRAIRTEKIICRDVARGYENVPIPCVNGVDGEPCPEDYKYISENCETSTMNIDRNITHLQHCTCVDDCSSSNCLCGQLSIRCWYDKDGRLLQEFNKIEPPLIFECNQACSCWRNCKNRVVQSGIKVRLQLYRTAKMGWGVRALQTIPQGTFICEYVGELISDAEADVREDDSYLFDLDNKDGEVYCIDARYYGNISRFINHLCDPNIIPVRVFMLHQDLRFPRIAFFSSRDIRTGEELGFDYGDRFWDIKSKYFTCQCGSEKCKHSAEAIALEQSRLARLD
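Enzyme 20 nM + cpd, 15 min RT; add b-H3K9 pep 500 nM / SAM 20 uM; 2 h RT; anti-H3K9me1 Ab 0.5 ug/mL + SA donor / anti-rabbit acceptor beads 20 ug/mL each, 10 min; AlphaScreen read.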
Tau ThT inhib: inhibitors of human tau fibril formation, thioflavin T binding; recombinant tau K18 P301L (four-repeat tau fragment), heparin-induced fibrillization, ThT fluorescence; Potency, µM (titrated, usually from 57.4 µM), without a hit: at the top dose activity, negative = inhibition, hits mostly inhibitors; P10636; actives 2.1% (n = 270,000); also: potency is read from the fitted curve at half-maximal effect; nearly all actives have a fitted effect of over 55% in size
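Aggregation was driven by heparin (20 uM final) acting on recombinant tau […] bearing P301L in 100 mM sodium acetate pH 7; fibrils were detected with Thioflavin T.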
Active calls of the source: *; u = inconclusive; x = no result given; ! = not confirmed by another sample; [ ] = another dose, or the depositor's remark. Unless noted, calls follow the shape of the dose curve; as a rule, active = well fitted curve in the direction sought with a large enough effect; inconclusive = small, poorly fitted or top-dose-only effect, or another doubt; inactive = no such curve, though single readings can be large; an effect the other way counts as inactive or inconclusive. Unless noted, % is scaled to controls: 0 for no effect and ±100 for the full control effect.

SMILES	Tau FP inhib	Sfp PPTase inh	Tau fluor cs	Coupling enz	G9a inh	Tau ThT inhib
Cc1cc2c(cc1S(=O)(=O)NCc1ccc(F)cc1)OCC(=O)N2	7%	x	-18%	x	-42%[59 µM]	u
Clc1ccc(Cl)c(-c2nn3c(COc4ccccc4)nnc3s2)c1	-15%	14µM*	4%	8	1.8µM*	u
Cc1cc(C)n(-c2cc(O)c(-n3nc(C)cc3C)cc2O)n1	1%	-6%	-10%	0	28µM*	-17%
COc1cc(/C=N/NC(=O)c2cc(C3CC3)[nH]n2)cc(OC)c1OC	x	9%	x	-1	11%	x
Cc1ccc(NC(=O)CCS(=O)(=O)c2ccc(Br)s2)c(Br)c1	-5%	x	-21%	x	-25%[59 µM]	-5%
CCCNc1c(NS(=O)(=O)c2c(F)c(F)c(F)c(F)c2F)c(=O)oc2ccccc12	x	23%	x	x	7%	x
COc1ccc2[nH]c(C(=O)c3ccccc3)cc2c1	-4%	-3%	-8%	-1	x	-14%
Nc1n[nH]c(C2CC2)c1N=Nc1ccc(Cl)c(Cl)c1	u	-8%	13µM*[quencher]	-2	36%[59 µM]	13µM*
COc1cccc(N2CCN(c3ncnc4onc(-c5ccc(Cl)cc5)c34)CC2)c1	4%	x	-24%	x	9%[59 µM]	-6%
CN1/C(=C\C(=O)c2cccnc2)Sc2ccccc21	4%	22µM*	-5%	-13	28µM*	u
O=C(NNC(=O)c1ccccc1[N+](=O)[O-])c1ccc(NS(=O)(=O)c2cccs2)cc1	x	6%	x	x	u	x
COc1ccc(-c2nc(CS(=O)CC(=O)NCc3ccc(Cl)cc3)c(C)o2)cc1 (centres undefined)	14%	10%	-17%	0	40µM*	u
COc1ccc(/C(O)=C2/C(=O)C(=O)N(CCCN(C)C)C2c2ccc(C)o2)cc1Cl (centres undefined)	4%	89µM*	-4%	-7	45µM*	-8%
O=C(Nc1nc2c(s1)CCCC2)c1ccc(Br)o1	-5%	9%	-12%	-5	9%[59 µM]	u
CCOc1ccc(CC(=NCCc2ccccc2)C2=C(O)CC(C)(C)CC2=O)cc1OCC	10%	4%	-9%	2	71µM*	-15%
Cc1ccc(N=C2C(=S)N(c3ccc(C)cc3)C(=N)N2/N=C/c2ccc(Cl)cc2)cc1	4%	40µM*	u	-2	u	u
CC1=NN(c2ccccc2)C(=O)/C1=C/c1cccc(C)c1	x	-6%	x	3	50µM*	x
Cc1ccc(NC(=O)c2ccco2)cc1C	-4%	11%	-2%	0	5%[59 µM]	-14%
Cc1ccccc1OCC(O)CN1CCN(CCN2C(=O)c3cccc4cccc(c34)C2=O)CC1 (centres undefined)	15%	12%	-10%	1	79µM*	-1%
COc1ccc(-c2cccc(NS(=O)(=O)c3cc(C)ccc3OC)c2)nn1	4%	x	-8%	x	0%[59 µM]	0%
CCN1CCN(c2cc(C)c3cc(NC(=O)c4cc(Br)ccc4Cl)ccc3n2)CC1	11%	x	u	x	u	u
N#CCn1c(Cc2ccccc2)nc2ccccc2c1=O	x	18%	x	2	29%[59 µM]	x
Cc1oc(-c2ccc(Cl)cc2)nc1CS(=O)CC(=O)NC1CC1 (centres undefined)	x	4%	x	x	-24%	x
O=C(CSc1ccccn1)Nc1ccc(N2CCOCC2)cc1	4%	0%	-11%	1	32µM*	u
O=C(/C=C/c1ccccc1[N+](=O)[O-])N1CCOCC1	x	-4%	x	0	x	x
SMILES	Tau FP inhib	Sfp PPTase inh	Tau fluor cs	Coupling enz	G9a inh	Tau ThT inhib
CO[C@@H]1COC(=O)C/C=C\[C@@H](C)COC(=O)[C@H](Cc2ccccc2)NC(=O)C/C=C\[C@H]1C	-1%[11.6 µM]	13%	-6%[11.6 µM]	3	x	-5%[11.5 µM]
COc1ccc(-n2c(SCc3cn4c(C)cccc4n3)nc3ccccc3c2=O)cc1OC	3%	-1%	-6%	1	-32%	-16%
Cc1ccc(CN(C)C(=O)c2ccc3c(c2)NC(=O)CS3)o1	-11%	32µM*	-10%	0	u	u
CCC(=O)NC(=S)Nc1ccccc1C(=O)OC	8%	0%	-2%	1	u	-13%
COc1cc(/C=C2/SC(=S)N(CC(=O)Nc3cccnc3)C2=O)cc(OC)c1OC	u	-23%	u	0	-10%	u
COc1cc(C2Nc3cccc4cccc(c34)N2)ccc1OC(C)=O	-2%	-30%	u	-18	14µM*	u
Cc1sc(NC(=S)NC(=O)c2ccco2)c(C#N)c1C	5%	40µM*	-1%	4	35µM*	-16%
COc1ccc(CCn2c(=S)[nH]c3ccc(N4CCOCC4)cc3c2=O)cc1OC	1%	-12%	-27%	0	18µM*	-18%
Cc1ccc(C)c(Cn2c(=O)n(CCCC(=O)NCCc3ccc(Cl)cc3)c(=O)c3ccccc32)c1	-2%	x	9%	x	-2%[59 µM]	9%
CCOC(=O)C1=C(CN2CCCCC2)NC(=O)NC1c1ccc(C)cc1 (centres undefined)	-2%	x	-6%	x	u	-5%
COc1ccc2cc(C(c3nnnn3CC3CCCO3)N3CCOCC3)c(=O)[nH]c2c1 (centres undefined)	-3%	7%	2%	0	17%	3%
COc1ccc(-c2csc(Nc3cccnc3)n2)cc1	u	79µM*	u	0	-14%[59 µM]	u
CCOC(=O)/C(Sc1nc(-c2ccccc2)cc(-c2ccccc2)c1C#N)=C(\C)O	x	-11%	x	1	-17%	x
C/C(=N\N1CCN(Cc2ccc(Cl)cc2)CC1)c1ccc([N+](=O)[O-])cc1	6%	-9%	-24%	3	x	u
Cc1ccc(NC(=O)c2ccc3c(c2)NC(=O)CS3)nc1	x	x	x	x	10µM*	x
C/C(=C\C(=O)c1ccccc1)Nc1ccc(O)cc1	7%	-21%	u	-31*	28µM*	u
CCCC(=O)Nc1c2c(nn1-c1ccc(C)cc1C)CSC2	-5%	u	-5%	0	22µM*	-12%
CC(=O)c1ccc(OCC(O)CN2CCN(c3ccccn3)CC2)cc1 (centres undefined)	-1%	5%	-4%	2	56µM*	u
O=C(Cc1cc(C(=O)O)c2ccccc2n1)Nc1ccccc1	-4%	-1%	-8%	4	35µM*	-10%
CN(C)c1ccc(C(=O)N/N=C/c2ccccn2)cc1	x	u	x	1	7.9µM*	x
CCOC(=O)C1=C(C)NC2=C(C(=O)c3ccccc32)C1c1ccc([N+](=O)[O-])o1 (centres undefined)	6%	35µM*	u	3	x	u
Cc1cc(Br)cc(C)c1OCCCCN(C)C	-5%	79µM*	1%	2	-2%[0.501 µM]	5%
COC(=O)C1=C[C@@H](C(=O)OC)C2C3=C(C(=O)[C@@]2(C)NC(=O)c2ccccc2)[C@H](c2ccccc2)n2c(=O)n(-c4ccccc4)c(=O)n2[C@@H]3C1 (some centres undefined)	x	8%	x	0	x	x
Cc1ccc(N2C(=O)N(CC(=O)N3c4ccccc4CC3C)C(=O)C2C)cc1 (centres undefined)	x	x	x	x	45µM*	x

Assay outcomes: PubChem BioAssay, National Center for Advancing Translational Sciences (NCATS)
